# rCAG RNA binder: binders of r(CAG) RNA repeats, primary screen, biochemical, fluorescence | r(CAG) RNA repeat, TO-PRO-1 dye displacement fluorescence | inhibition, % at 3 µM | 370,000 compounds, 1.3% hits | AID 651821, 2012;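 active means inhibition above the plate cutoff, the mean of all test compounds on that plate plus 3 SD, cut at about 35% in these data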;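 further: 0% = DMSO alone and 100% = 100 µM mitoxantrone as full dye displacement; higher means more dye released from RNA so lower well fluorescence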
# DSG3 Ab inh: inhibitors of pemphigus antibody binding to DSG3, primary screen, biochemical, bead-based, flow cytometry, scFv-GFP; Desmoglein-3 (Homo sapiens), P32926; DSG3-coupled beads, scFv-anti-DSG3-GFP binding; active compounds read low; binding (percent of control), % at 10 µM; 310,000 compounds, 0.48% hits; AID 588358, 2011;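 active means binding more than 3 SD below its plate's average and above zero; inconclusive means below that plate limit but binding exactly zero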;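 further: hits lower antibody fragment binding to DSG3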
# Target sequence (P32926 whole entry, looked up, the tested form may be a part): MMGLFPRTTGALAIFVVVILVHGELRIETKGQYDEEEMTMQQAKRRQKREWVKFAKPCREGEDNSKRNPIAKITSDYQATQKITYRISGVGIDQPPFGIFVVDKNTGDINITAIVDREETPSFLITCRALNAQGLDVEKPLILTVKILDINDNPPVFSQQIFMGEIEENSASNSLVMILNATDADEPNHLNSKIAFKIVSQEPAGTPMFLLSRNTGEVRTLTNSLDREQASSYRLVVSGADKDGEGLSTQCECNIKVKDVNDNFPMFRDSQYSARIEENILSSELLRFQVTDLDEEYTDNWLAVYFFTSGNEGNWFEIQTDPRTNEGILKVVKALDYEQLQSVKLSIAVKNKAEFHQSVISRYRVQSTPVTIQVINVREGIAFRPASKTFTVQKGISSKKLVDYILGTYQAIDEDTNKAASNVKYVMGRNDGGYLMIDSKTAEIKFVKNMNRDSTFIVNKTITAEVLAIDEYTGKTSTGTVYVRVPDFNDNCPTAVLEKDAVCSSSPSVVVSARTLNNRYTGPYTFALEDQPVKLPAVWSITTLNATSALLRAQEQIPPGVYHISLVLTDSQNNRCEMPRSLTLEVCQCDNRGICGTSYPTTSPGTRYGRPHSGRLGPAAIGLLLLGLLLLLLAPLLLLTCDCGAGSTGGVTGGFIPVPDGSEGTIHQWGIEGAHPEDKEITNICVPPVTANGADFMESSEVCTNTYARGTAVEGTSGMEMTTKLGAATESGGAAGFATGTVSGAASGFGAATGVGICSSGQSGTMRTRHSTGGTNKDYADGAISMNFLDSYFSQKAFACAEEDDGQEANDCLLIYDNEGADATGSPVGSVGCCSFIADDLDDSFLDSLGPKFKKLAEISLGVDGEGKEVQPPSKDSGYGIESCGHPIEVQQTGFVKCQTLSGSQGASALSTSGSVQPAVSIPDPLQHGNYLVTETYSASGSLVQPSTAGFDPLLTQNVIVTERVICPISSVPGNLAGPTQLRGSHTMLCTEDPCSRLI
# KLK7 zymogen act: proKLK7 zymogen activators, primary screen, biochemical, fluorescence intensity. Kallikrein-7 (Homo sapiens), P49862. purified proKLK7, EDANS-DABCYL substrate fluorescence; 100% is mature enzyme control, 0% vehicle. 370,000 compounds, 0.9% hits. activation, % at 7 µM. AID 652039, 2013;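 active means activation above the mean of all tested compounds plus 3 SD, computed per campaign excluding outliers beyond control limits, cut at about 13% in these data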
# MPTP inh: mitochondrial permeability transition pore inhibitors, primary screen, biochemical, isolated mouse mitochondria, absorbance; AID 602449, 2012; inhibition, % at 10 µM; Ca2+ swelling absorbance, 30 min; 360,000 compounds, 1.4% hits;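 active means inhibition of 50% or more, scaled per plate between neutral and stimulator controls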;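 further: 0% = DMSO wells given calcium and 100% = 1 mM EGTA wells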
# ADAM10 inh: human ADAM10 inhibitors, primary screen, biochemical, QFRET, HTS. Disintegrin and metalloproteinase domain-containing protein 10 (Homo sapiens), O14672. recombinant ADAM10, EDANS/DABCYL FRET peptide cleavage, 3 h. inhibition, % at 7 µM. 370,000 compounds, 0.62% hits;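 active means inhibition above a per-campaign cutoff equal to the mean of compounds falling between control-based bounds plus 3 SD, cut at about 20% in these data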;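 further: 0% = DMSO wells while the 100% control is not disclosed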
# ADAM17 inh: ADAM17 inhibitors, primary screen, biochemical, QFRET; Disintegrin and metalloproteinase domain-containing protein 17 (Homo sapiens), P78536; recombinant ADAM17, EDANS/DABCYL FRET peptide cleavage; inhibition, % at 6.95 µM; 370,000 compounds, 0.83% hits; AID 720648, 2013;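 active means inhibition above the mean of compounds lying between control limits plus 3 SD, set per campaign, cut at about 8.5% in these data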;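 further: 0% = DMSO-only wells as the low control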
# MPTP counter: fluorescence retest of MPTP screen hits in isolated mitochondria, single concentration | shares compounds with MPTP inh | membrane potential, Rhodamine 123 fluorescence | 5,000 compounds, 78% hits | AID 624504, 2012 | inhibition, % at 10 µM; in the data active means inhibition above about 22%;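 further: 0% = DMSO vehicle and 100% = positive control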
# MPTP abs DR: mitochondrial permeability transition pore inhibitors, dose response, biochemical, absorbance, uHTS hits | IC50, µM | 780 compounds, 58% hits | isolated mitochondria swelling | shares compounds with MPTP inh; in the data active means IC50 below about 20 µM
# MPTP counter DR: fluorescent counter-screen in isolated mitochondria, dose response, counter-screen for MPTP inhibitor project, biochemical, fluorescence, uHTS hits. shares compounds with MPTP inh. isolated mitochondria counterscreen, fluorescence read-out. IC50, µM. 780 compounds, 49% hits; in the data active means IC50 below about 80 µM
# An asterisk follows results filed as active; i = inactive; ? = inconclusive; nt = not tested or not shown. Rows were chosen to be rich in hits. Some 4.7% of all compounds tested hit in one or more screens of this group.
SMILES,rCAG RNA binder,DSG3 Ab inh,KLK7 zymogen act,MPTP inh,ADAM10 inh,ADAM17 inh,MPTP counter,others
c1ccc(Nc2nc3ccccc3n3cnnc23)cc1,2,104,1,0,-6,0,nt,
CCOC(=O)N1CCc2c(sc3nc(SC(C)C)n(N)c(=O)c23)C1,-6,102,-1,62*,4,-3,25*,
COc1cccc(C=NNC(=S)NC2CC3CCC2C3)c1O (stereo not drawn),6,nt,0,nt,-7,-8,nt,
CCn1c(CNC(=O)c2ccccc2F)nnc1SCC(=O)NC1CCCCC1,-4,84,0,3,0,0,nt,
Clc1ccc(OCCOCCN2CCc3ccccc3C2)c(Cl)c1,-9,109,0,100*,-2,-1,-6,MPTP abs DR=i;MPTP counter DR=31*
CC(=O)c1ccc(OCC(=O)c2cc(C)n(-c3ccc4c(c3)OCO4)c2C)cc1,5,nt,0,80*,-5,1,85*,
O=C(/C=C/c1ccccc1)NC(NC(=S)Nc1ccc(Cl)cc1)C(Cl)(Cl)Cl (stereo not drawn),14,nt,-1,99*,-2,-1,58*,
C#CCNC[C@@H]1CSCCS(=O)(=O)N1,1,nt,-1,nt,-12,-5,nt,
O=C(Nc1cccc2ccccc12)OC[C@@H]1CSCCS(=O)(=O)N1,2,nt,0,nt,-1,-3,nt,
Nc1nc(OCc2ccccc2)c2[nH]cnc2n1,2,99,0,-1,-15,-4,nt,
CCOc1cccc(/C=N\NC(=O)Cc2cccs2)c1O,6,nt,-18,nt,-24,-9,nt,
N#Cc1c(NC(=O)c2ccccc2Cl)n(Cc2ccccc2)c2nc3ccccc3nc12,90*,98,-5,51*,-240,-78,51*,
N#C/C(=C\c1ccc(-c2ccccc2Cl)o1)C(=O)Nc1nc2ccccc2s1,9,99,0,74*,3,0,43*,
COC(=O)NCc1ccc2c(c1)OCO2,0,nt,-1,1,4,-4,nt,
COc1nc(=O)n(C2CCCO2)cc1C (stereo not drawn),-2,105,0,2,-7,-5,nt,
CC(C)C[C@@H](NC(=O)OC(C)(C)C)C(=O)N1O[C@]23C=C[C@]14C[C@@H](O)CC[C@]4(C)C2CC[C@]1(C)[C@@H]([C@H](C)/C=C/[C@H](C)C(C)C)CC[C@H]13 (stereo partly drawn),1,nt,0,nt,-128,-1,nt,
COC(=O)C1=CNC=C(C(=O)OC)C1c1cccc2ccccc12,-1,93,-1,0,i,-444,nt,
COc1cc(C(=O)NNC(=O)c2nn(C)c(=O)c3ccccc23)cc(OC)c1OC,0,114,0,-2,-5,-4,nt,
COc1ccc(OC)c(NC(=O)C2(C)CCN2CCc2ccccc2)c1 (stereo not drawn),0,nt,1,1,6,0,nt,
O=C(Nc1ccc(F)cc1)Nc1ccccc1NS(=O)(=O)c1cccs1,19,87,0,81*,1,2,86*,
COc1ccc(-c2cnn3c(N)c(S(=O)(=O)c4ccccc4)cnc23)cc1,3,100,0,3,1,-1,nt,
Cc1cc(-n2c(C)cc(C(=O)CSc3ncnc4ccccc34)c2C)no1,1,114,0,97*,-9,-5,88*,
O=C(Nc1cccc(Cl)c1)C1C2CCC3C(CCC21)C3(Cl)Cl (stereo not drawn),3,98,-1,99*,14,7,96*,
COc1ccc(C(=O)c2sc(Nc3ccccc3)nc2C)cc1,3,99,0,0,10,7,nt,
COc1ccc(-c2cc(C(=O)NCC3CCCO3)c3ccccc3n2)cc1 (stereo not drawn),-3,104,10,0,i,-248,nt,
SMILES,rCAG RNA binder,DSG3 Ab inh,KLK7 zymogen act,MPTP inh,ADAM10 inh,ADAM17 inh,MPTP counter,others
O=C(Nc1cccc(C(F)(F)F)c1)c1cc(-c2ccc(F)cc2)on1,-1,66,0,67*,6,4,16,MPTP abs DR=>100;MPTP counter DR=>80
O=C(Nc1cccc(Cl)c1)c1ccc(F)c(S(=O)(=O)NCc2cccs2)c1,11,98,1,77*,14,6,84*,
Cc1cc(C)c(C2=NOC3c4ccccc4OCC23)c(C)c1 (stereo not drawn),2,nt,1,nt,2,-2,nt,
CCOc1ccc2c(C)nc(NC3=NC(C)(C)C=C(C)N3)nc2c1,24,106,0,59*,-234,-67,6,MPTP abs DR=i;MPTP counter DR=7.7*
CN(CC(=O)NC(=O)NCc1ccccc1)CC(=O)Nc1ccc(Cl)c(Cl)c1,3,105,0,3,1,8,nt,
CCOC(=O)c1ccc(NC(=O)c2cccc(S(=O)(=O)N3c4ccccc4CC3C)c2)s1 (stereo not drawn),11,99,0,74*,5,0,73*,
Cc1ccc(NC(=O)C(C)N=C2NS(=O)(=O)c3ccccc32)cc1F (stereo not drawn),1,102,-1,87*,-1,-5,88*,
Cc1oc(-c2ccc(Cl)cc2)nc1CS(=O)CC(=O)NCCCN1CCN(Cc2ccccc2)CC1 (stereo not drawn),-7,102,0,63*,5,3,53*,
CN(CCOc1ccccc1)C(=O)c1ccc(F)c(S(=O)(=O)N2CCOCC2)c1,1,106,0,-2,-7,6,nt,
Cc1cccnc1CCNCc1c(C(=O)N2C[C@@H](C)O[C@@H](C)C2)nc2ccc(Cl)cn12,-9,nt,0,0,-5,-5,nt,
CN(Cc1cc(Cl)cc(Cl)c1)[C@H]1C[C@H]2c3[nH]c4ccccc4c3CCN2C(=O)[C@H]1CO,1,111,7,-1,-103,-24,nt,
CCCCCCCOC(=O)C1=C(C)Nc2ncnn2C1c1cccs1 (stereo not drawn),-3,94,-1,31,1,0,nt,
CCC(O)(CC)C(=O)N/N=C/c1cc(Br)cc(Br)c1O,5,109,-33,83*,-113,-29,46*,
Cc1ccc(OCC(O)Cn2c(=N)n(CCN3CCOCC3)c3ccccc32)cc1 (stereo not drawn),5,101,0,52*,-8,-6,0,MPTP abs DR=i;MPTP counter DR=>80

# High-throughput results as filed in PubChem BioAssay.
